± gives the standard deviation of the averaged measurements. Over roughly 33,000 sequences, “E-score (rank enrichment, -0.5 to 0.5)” has its median near -0.0075; the highest 2% begin near 0.23. Only a selection was taken, and the highest values are over-represented in it overall.
The sequences below were run on WT Max(13-93) synthetic (M65Nle) (assay: PBM 8-mer E-score (E-score (rank enrichment, -0.5 to 0.5)); higher = stronger preferential binding).
Experimental: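 Protein binding microarray (universal PBM chip covering all 10-mers in fixed probe flanks) with chemically synthesized human Max(13-93) bHLH-LZ analogs (not full-length Max) bearing noncanonical residues (hArg, Tha, Aib, Nle at 65) and aromatic Cys staples. Read-out per 8-mer (and its reverse complement): E-score (rank-based enrichment, -0.5 to 0.5) and Z-score of median probe intensity.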

| Sequence | PBM 8-mer E-score |
| --- | --- |
| CTGATTTA | 0.0789 ± 0.0019 |
| ATAATTTG | 0.254 ± 0.031 |
| GAGCATGC | 0.249 ± 0.018 |
| ACGTAACT | -0.0612 ± 0.056 |
| GCACGTCC | -0.0119 ± 0.016 |
| CAAAAAAC | 0.161 ± 0.012 |
| CGATCGAG | -0.26 ± 0.069 |
| AAGTGGCT | 0.0496 ± 0.069 |
| GCGTGTGA | 0.201 ± 0.034 |
| AGGATCTG | -0.1 ± 0.11 |
| CGTGATTC | 0.117 ± 0.036 |
| AAGTTAAT | 0.234 ± 0.036 |
| CCGCTCGC | -0.0861 ± 0.086 |
| AACATACG | 0.246 ± 0.04 |
| CGGGTACG | -0.133 ± 0.043 |
| AACAGCCA | 0.0334 ± 0.032 |
| AAAGACAG | 0.091 ± 0.049 |
| CTTACTAC | 0.08987 ± 0.00056 |
| ATACAAAC | 0.212 ± 0.016 |
| GAGAGCTA | 0.1 ± 0.073 |
| ATAACCAC | 0.288 ± 0.07 |
| TGGTAAAA | 0.0895 ± 0.03 |

| Sequence | PBM 8-mer E-score |
| --- | --- |
| CTGGACAA | -0.0424 ± 0.18 |
| GCCAACGA | -0.0918 ± 0.043 |
| GAGTGGTA | -0.108 ± 0.011 |
| TAAATATA | 0.253 ± 0.0074 |
| TATAACCA | 0.17 ± 0.0076 |
| AATGATAT | 0.257 ± 0.086 |
| CTGCATAA | 0.0963 ± 0.024 |
| ACCCCGCC | 0.279 ± 0.035 |
| CATACATA | 0.17 ± 0.086 |
| AAATAAGT | 0.126 ± 0.0013 |
| ACATTGTC | 0.19 ± 0.033 |
| AGTTTCCC | -0.0461 ± 0.026 |
| CCAATGTA | -0.0337 ± 0.034 |
| ACGTGAGA | 0.208 ± 0.0048 |
| TGACAACA | 0.0331 ± 0.06 |
| AGAGTGAA | -0.133 ± 0.058 |
| AACATGCA | 0.202 ± 0.039 |
| CAAAACAC | 0.073 ± 0.066 |
| CGTGGCCC | 0.0336 ± 0.14 |
| ACCTAATG | 0.00028 ± 0.0032 |
| ACATGTGC | 0.359 ± 0.0051 |
| TACACATA | 0.213 ± 0.083 |

| Sequence | PBM 8-mer E-score |
| --- | --- |
| CCAACCGG | -0.267 ± 0.0078 |
| CCGAAACC | -0.199 ± 0.026 |
| CATGGGGG | 0.0813 ± 0.1 |
| AGAACTGC | -0.0987 ± 0.0029 |
| GTACACGA | 0.246 ± 0.037 |
| AGCACATG | 0.343 ± 0.004 |
| ATAAAAAG | 0.283 ± 0.11 |
| TTATAAAA | 0.215 ± 0.03 |
| ATACCACG | 0.255 ± 0.015 |
| CTTCACCC | 0.151 ± 0.046 |
| GGCATGTA | 0.135 ± 0.023 |
| CCAGCATA | 0.0104 ± 0.015 |
| ACCTGTCT | 0.0145 ± 0.064 |
| ATAAAGCG | 0.106 ± 0.045 |
| ATCGTCTC | -0.00218 ± 0.023 |
| AACCACGT | 0.392 ± 0.0086 |
| AACGTGTC | 0.189 ± 0.014 |
| ATGTGAGA | 0.231 ± 0.13 |
| CATGGTCC | 0.0038 ± 0.074 |
| AAGACACA | 0.0963 ± 0.021 |
| GCATGCGC | 0.251 ± 0.056 |
| ATTAACAA | 0.289 ± 0.057 |

| Sequence | PBM 8-mer E-score |
| --- | --- |
| ACCTCAAT | -0.0496 ± 0.16 |
| GTATCGAA | -0.0312 ± 0.052 |
| ACATAACA | 0.215 ± 0.0054 |
| CAACCACA | -0.0966 ± 0.041 |
| AATATAGA | 0.277 ± 0.044 |
| AACGCAGT | -0.173 ± 0.062 |
| GAACACTC | -0.0859 ± 0.0037 |
| AGTAAACA | 0.177 ± 0.012 |
| GGTGTGTA | 0.0087 ± 0.0056 |
| CCGTGCTC | -0.0456 ± 0.034 |
| CATAAAAC | 0.0726 ± 0.027 |
| AGCACGCA | -5e-06 ± 0.0011 |
| ACCACGTG | 0.4956 ± 0.0014 |
| CAACACGC | 0.195 ± 0.0099 |
| CTTGCCAA | 0.0438 ± 0.04 |
| CTGCGTGC | -0.0949 ± 0.0091 |
| CACGTGAG | 0.404 ± 0.019 |
| CATGCTCG | 0.188 ± 0.038 |
| CTCAAAGC | -0.0195 ± 0.016 |
| CTAGGTCC | -0.172 ± 0.12 |

Source: the supplement of paper PMC12636033
